# According to the supplement of paper PMC6555819:
# How the values were obtained:
# Experiment in all cases: PBM binding z-score (relative to random genomic background probes); higher = stronger binding; sequences stand for … in GC…GCGATTGACAGCGTAGAATGAAGG
# [1] = test system: RARb homodimer (NR concentration 270 nM)
# Method in brief: (§1)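 Binding z-scores were set against random background probes. The data came from custom Agilent 4×180K protein-binding microarrays carrying double-stranded probes with 34-nt variable regions, incubated 1 h with ligand-free nuclear receptor dimers. Partner-specific antibodies detected binding, and scanned fluorescence was regression-normalized.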
# [2] = test system: RARg:RXRa (NR concentration 270 nM, RXRa partner concentration 90 nM)
# Method in brief: as §1
# [3] = test system: RARg homodimer (NR concentration 270 nM)
# Method in brief: as §1
# [4] = test system: RXRa DBDmut IVT, anti-RXR (DBD mutation: RXRa K156A/R161A, NR concentration 90 nM)
# Method in brief: as §1
# [5] = test system: RXRa homodimer (NR concentration 180 nM)
# Method in brief: as §1
# [6] = test system: THRa:RXRa (NR concentration 90 nM, RXRa partner concentration 90 nM)
# Method in brief: as §1
# [7] = test system: THRa homodimer (NR concentration 90 nM)
# Method in brief: as §1
# [8] = test system: VDR:RXRa (NR concentration 270 nM, RXRa partner concentration 90 nM)
# Method in brief: as §1
# [9] = test system: VDR homodimer (NR concentration 270 nM)
# Method in brief: as §1
Sequence,PBM binding z-score [1],PBM binding z-score [2],PBM binding z-score [3],PBM binding z-score [4],PBM binding z-score [5],PBM binding z-score [6],PBM binding z-score [7],PBM binding z-score [8],PBM binding z-score [9]
TCATATAGGTAATACAGGGGAAAGTCGGCATCTA,0.303,0.419,0.551,1.97,0.857,0.893,0.385,1.06,-0.00129
GCGACTGGGGCCTCAGCAGGTTACCATAACTTAA,0.199,-0.489,-0.568,-0.479,-0.182,1.19,-0.118,-0.529,-0.622
CTCGAAAGGTCGGTTGAGGTAAGTATACGGATAA,1.72,2.37,2.35,0.522,1.83,4.54,0.648,1.57,0.257
CCAACTGGGGCAAGGTTACCATAACGCACAGCCA,1.51,0.917,1.56,-0.0848,1.13,1.4,0.42,0.166,-0.0492
CCGAGTAGGTTATTGGGCATTCAGGCAACGGTGA,0.361,0.0352,0.187,0.421,0.183,0.0204,0.103,-0.494,0.256
AATACAGGGTCATCGCAGGCCAGAGTACGCACAG,3.53,5.41,5.21,3.48,6.8,4.75,1.42,5.31,3.55
TAGCCTAGGTCATGCGGGCCAGGATAGTGTCGGC,3.1,3.77,4.7,0.23,2.94,3.06,0.933,2.76,0.706
ATCTCTAGTTAAAGTTCAGTGAAAGATCGATAGA,2.53,1.88,2.04,1.84,1.22,0.988,0.202,1.64,2.47
CGAACTAGGTCATCCAGGACAGTCAATACATTGA,3.04,4.11,5.21,2.72,3.39,3.81,2.01,4.83,2.52
CCTTACGGGTCACTGACAGGCTATAGCATTTGGA,2.85,5.13,4.79,1.86,5.2,2.41,-0.00278,3.07,0.687
CGAACTAGGTCAGAACAGGACAGTGTAGGATGAT,2.16,2.56,3.47,0.551,1.28,3.47,0.227,–,0.291
GCTCGGAGGAAAAGGTCAGAGCTTTGTCCGTAGA,4,4.34,4.89,-0.162,4.74,2.22,-0.291,2.14,-0.277
ATCGAAAGCTCGAAGGTGAGTATACCCACCCGAA,-0.378,-0.032,0.202,-1.19,0.158,-0.167,-1.04,-0.463,-0.249
CGCCCAAGGTCAATGCTAGGTCAGTGAAAGCATT,5.07,7.39,6.43,2.91,5.06,4.28,2.72,4.59,2.51
CATACAGGGTCACCTAGGCCAGAGTAGGGACGGC,3.71,5.53,5.52,2.15,6.27,3.65,1.57,5.14,2.32
TAGCCTAGGTCATTCAGTGGCCAGTATAGAAAGC,2.59,4.43,3.96,1.92,2.63,2.55,0.351,2.43,1.24
AGAATGAGGTTATACGTTGATCAGGGAAGAAAGT,0.786,1.49,0.994,1.71,2.12,2.2,0.901,–,1.5
CAAACTAGGTCACAGAGGTCAAAGCCCGTGCGTA,5.57,7.25,7.63,3.22,7.75,4.82,2.99,7.81,6.06
CGAACGAGGGCATCAGTTGATAGCAAATGCCGAT,0.822,0.928,1.83,2.49,0.686,0.964,-0.293,0.559,1.48
TAATATAGGTAATACAGGTGAAAGTCGGCATCTA,0.493,0.614,0.786,0.247,0.906,0.893,0.26,0.659,0.35
TCTTGTAGATAAATAGAGGTTAAGAAAGTGCGCT,1.11,0.845,0.418,1.3,1.46,1.54,-0.012,1.87,0.923
TAGCCTAGGTCATTCAGGGGCCAATATAGAAAGC,3.51,6.6,4.84,2.06,3.15,3.85,0.878,3.77,2.13
GCTAGTTGGTCAGTAAAGGGTCACACACCGGTCG,4.43,4.33,3.73,0.428,3.78,2.77,0.995,3.09,1.74
AGAATGACGTTATACGTAGATCAGGGAAGAAAGT,-0.508,-0.123,0.109,-0.541,-0.108,-0.592,-1.02,-0.532,-0.467
TCTTGCAGATCAAGCAGGTTAAGAAAGCCTGAGT,-0.292,-0.332,-0.629,0.253,-0.0969,0.0949,-0.484,0.157,-0.141
GATCCAGGGTCAAGGCCAGAGTACGCGTATTGAT,3.61,5.58,5.08,2.45,6.11,3.65,1.11,4.58,2.04
